# Experimental data: ChEMBL document CHEMBL3988442, “University of Dundee, Small-Polar-MMV Screening Library” (2021)
# The campaign covered roughly 69,000 compounds. About 1,000 (1.4%) showed an effect of 50% or more. The full list was thinned out, with strong results kept by preference.
# Tested on: Leishmania donovani
# Assay: Leishmania intramacrophage assay
# Format: functional, organism-based
# Parameters: scale not given: in the data most compounds retested in dose-response had high values
smiles,measurement,setting,value
COCCNC(=O)c1sc2ccccc2c1C1CCC(CN)CC1.Cl (stereo not given),Percent Effect,"30.3 µM, […]",18.8%
CN(C)CCNC(=O)c1sc2ccccc2c1C1CCC(CN)CC1.Cl (stereo not given),Percent Effect,"30.3 µM, […]",63.37%
Cl.NCC1CCC(c2c(C(=O)NCCO)sc3ccccc23)CC1 (stereo not given),Percent Effect,"30.3 µM, […]",15.08%
COCc1cccc(NS(=O)(=O)c2cc(C(=O)O)cs2)c1,Percent Effect,"30 µM, 30.03 µM",36.6%
CCNc1ncc2c(n1)CN(c1ccc(OC(F)(F)F)cc1)C2=O,Percent Effect,"30.3 µM, […]",23.96%
OC1(CNCc2ccc(F)c(C(F)(F)F)c2)CCSCC1,Percent Effect,"30.3 µM, […]",40.38%
CN1CCC(O)(CNCc2ccc(F)c(C(F)(F)F)c2)CC1,Percent Effect,"30.3 µM, […]",85.74%
OC1(CNCc2ccc(F)c(C(F)(F)F)c2)CCOC1 (stereo not given),Percent Effect,"30.3 µM, […]",25.18%
CC(C)N1CCN(c2ccc3ccc(C(=O)NC4CCCC4)cn23)CC1.O=C(O)C(F)(F)F,Percent Effect,"30.3 µM, […]",37.85%
N#Cc1cc(F)c(NCCCOCC2CCOC2)c(F)c1 (stereo not given),Percent Effect,"30.3 µM, […]",29.08%
CCc1c(C)nc(C)nc1N1C[C@@H](CN(CC)CCO)[C@@H](CO)C1,Percent Effect,"30.3 µM, […]",-0.6836%
CCc1c(C)nc(C)nc1N1C[C@@H](CN(C)CCN(C)C)[C@@H](CO)C1,Percent Effect,"30.3 µM, […]",30.66%
CCc1c(C)nc(C)nc1N1C[C@@H](CN(C)C)[C@@H](CO)C1,Percent Effect,"30.3 µM, […]",54.47%
Cn1ccnc1CN1C[C@@H](CN2CCCC2)[C@@H](CO)C1,Percent Effect,"30.3 µM, […]",30.27%
CCN1CC[C@]2(CN(Cc3nccs3)C[C@H]2c2ccccc2)C1=O.O=C(O)C(F)(F)F,Percent Effect,"30.3 µM, […]",23.61%
COc1ccc(-c2n[nH]c(C)c2CC(=O)NCCN2CCOCC2)cc1,Percent Effect,"30.3 µM, […]",-10.63%
Cc1noc(CS(=O)(=O)C(C)C(=O)N(C)c2ccccc2)n1 (stereo not given),Percent Effect,"30.3 µM, […]",12.83%
Cc1cc(CS(=O)(=O)C(C)C(=O)N(C)c2ccccc2)on1 (stereo not given),Percent Effect,"30.3 µM, […]",59.375%
Cc1noc(C)c1CS(=O)(=O)C(C)C(=O)N(C)c1ccccc1 (stereo not given),Percent Effect,"30.3 µM, […]",39.61%
Cc1cc(C)n(CC2CN(Cc3cc(C)on3)CCO2)n1 (stereo not given),Percent Effect,30 µM,28.82%
O=C(CN1CCOCS1(=O)=O)NCc1ccccc1,Percent Effect,"30.3 µM, […]",-15.82%
COC1COC2(CCN(Cc3ccc4c(c3)OCO4)CC2)C1.O=C(O)C(F)(F)F (stereo not given),Percent Effect,"30.3 µM, […]",2.758%
CC(C)n1c(C2CCCN(CCS(C)(=O)=O)C2)nc2ccccc21 (stereo not given),Percent Effect,"30 µM, 30.03 µM",13.25%
CC(C)OCCCN1CCCC(c2nc3ccccc3n2C(C)C)C1 (stereo not given),Percent Effect,"30 µM, 30.03 µM",51.41%
CC(C)n1c(C2CCCN(CC(N)=O)C2)nc2ccccc21 (stereo not given),Percent Effect,"30.3 µM, […]",0.009374%
CC(C)c1noc(OCc2cccc(C#N)c2)n1,Percent Effect,"30.3 µM, […]",36.94%
CN1CCN(Cc2noc(-c3cc(-c4ccccc4F)n[nH]3)n2)CC1,Percent Effect,"30.3 µM, […]",-14.35%
c1cc2c(cc1-n1nc(C3CC3)nc1-c1csnn1)OCCO2,Percent Effect,"30.3 µM, […]",-0.4467%
CC(CNC(=O)c1c[nH]nn1)Oc1ccc(Cl)cc1 (stereo not given),Percent Effect,"30.3 µM, […]",-48.71%
c1cc(C2CCN(c3ncnc4c3CCNCC4)CC2)ccn1,Percent Effect,"30.3 µM, […]",3.191%
c1ccc(C2CCCN(c3ncnc4c3CCNC4)CC2)cc1 (stereo not given),Percent Effect,"30.3 µM, […]",74.19%
c1ccn2c(C3CCCN(c4ncnc5c4CCNC5)C3)nnc2c1 (stereo not given),Percent Effect,"30.3 µM, […]",-1.091%
Clc1cccc(C2CCN(c3ncnc4c3CCNC4)C2)c1 (stereo not given),Percent Effect,"30.3 µM, […]",76.01%
c1ccc2c(c1)CN(c1ncnc3c1CCNC3)CCO2,Percent Effect,"30.3 µM, […]",24.34%
c1ccc(C2CCN(c3ncnc4c3CCNC4)CC2)cc1,Percent Effect,"30.3 µM, […]",29.27%
N#Cc1cc(C(F)(F)F)ccc1NCC1CCS(=O)(=O)CC1,Percent Effect,"30.3 µM, […]",3.711%
O=C(c1cc[nH]n1)N1CCC(c2cc(Nc3ccccn3)n[nH]2)CC1,Percent Effect,"30.3 µM, […]",6.823%
Cc1ccc(NC2CCN(C(=O)c3cccc4[nH]ncc34)CC2)nn1,Percent Effect,"30.3 µM, […]",16.62%
COc1ccccc1C(C)CC(=O)N1CC[C@H](O)C1 (stereo not given in full),Percent Effect,"30.3 µM, […]",5.433%
Cc1ccccc1C(C)CC(=O)N1CC[C@H](O)C1 (stereo not given in full),Percent Effect,"30.3 µM, […]",50.74%
Cc1cc(CCC(=O)N2CC[C@H](O)C2)ccc1Br,Percent Effect,"30.3 µM, […]",-18.41%
COCCNc1ccccc1CNC(=O)NCc1cnc(C)s1,Percent Effect,"30.3 µM, […]",19.41%
c1cnn(CC2CCCN2Cc2nc(-c3ccoc3)no2)c1 (stereo not given),Percent Effect,"30 µM, 30.03 µM",-37.38%
Cn1nc(C(=O)NCc2ccccc2C(F)(F)F)c2c1CCS(=O)(=O)C2,Percent Effect,"30.3 µM, […]",36.38%
CCN1CC2(CCCCN2C(=O)c2ccsc2)CC1=O (stereo not given),Percent Effect,"30.3 µM, […]",22.42%
C=C1C(C)(C)[C@H]2CC[C@]1(C(=O)N1CCC(Cn3cc(CO)nn3)CC1)C2,Percent Effect,"30.3 µM, […]",-11.33%
Cc1nc(CN2CCC3(C2)CN(C(=O)c2ccc[nH]2)C3)cs1,Percent Effect,"30.3 µM, […]",35.81%
Cc1nc(CN2CCC3(CCCN(Cc4ccoc4)C3)C2=O)cs1.O=C(O)C(F)(F)F.O=C(O)C(F)(F)F (stereo not given),Percent Effect,"30.3 µM, […]",15.73%
Cc1nc(CN2CCC23CCN(Cc2ccoc2)CC3)cs1,Percent Effect,"30.3 µM, […]",63.43%
Cc1nc(CN2C(=O)CCC23CCN(Cc2ccco2)CC3)cs1,Percent Effect,"30.3 µM, […]",23.38%
Cc1nc(CN2CCC23CCN(C(=O)c2ccco2)CC3)cs1,Percent Effect,"30.3 µM, […]",26.24%
Cc1nc(CN2CCN(C(=O)CCc3ccco3)CC2)cs1,Percent Effect,30 µM,15.52%
Cc1nc(CN2CCC23CCN(Cc2ccco2)CC3)cs1,Percent Effect,"30.3 µM, […]",53.61%
Cc1nc(CN2CCC3(C2)CN(Cc2ccco2)C3)cs1,Percent Effect,"30.3 µM, […]",58.57%
Cc1nc(CN2C(=O)CCC23CCN(Cc2ccoc2)CC3)cs1.O=C(O)C(F)(F)F.O=C(O)C(F)(F)F,Percent Effect,"30.3 µM, […]",9.105%
